Data on 16 compounds can be found in PubChem BioAssay (NCI).

Several values for one entry are separate records, joined by “and”; a condition that tells them apart may be missing. Identical values can stand only once. This is part of a sample that, as a whole, favours compounds with a hit. Of some 79,000 tested, about 15% had one in any assay. Values without a mark were called inactive. Activity calls are given as the source filed them. No stated cut-off is given here; in the data, active means growth inhibition above about 70%; inactive means the rest.

The nature of this assay: NCI Yeast Anticancer Drug Screen. Data for the cln2 rad14 strain (AID 165).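 Further: 0% = growth equal to vehicle treated cultures.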 As to conditions: S. cerevisiae cln2 rad14 strain, at 50.0 µM, hits give high values. In short, it runs like this: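 cln2 rad14 yeast strain; compound exposure; growth inhibition read vs vehicle controls.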
Consider `O=C(c1ccccc1)C1C(C(=O)c2ccccc2)N1Cc1ccccc1` (stereo unspecified), for which the growth inhibition is 2.8% and -1.2%.

As to `CCC1CN2CCc3cc(OC)c(OC)cc3C2CC1CC1c2cc(OC)c(OC)cc2CCN1C(=O)C(N)Cc1ccccc1` (stereo unspecified), the growth inhibition is -3.05%.

Consider `COc1cc(C(CC(C)=O)c2cc3c(cc2OC(C)=O)OCO3)cc(OC)c1OC` (stereo unspecified), for which the growth inhibition is -9.1%.

In the case of `CN(C)NP(c1ccccc1)c1ccccc1`, the growth inhibition was -6.1%.

Take `OCC(O)C(O)C(O)C1C[O][Sb][O]1` (stereo unspecified): the growth inhibition is -11.2%.

Take `Nc1ccc(/C=C/C(=O)Nc2ccc(S(=O)(=O)F)cc2)cc1`: the growth inhibition is 40.1%.

For the compound `[Cl][Hg][c]1ccccc1N=Nc1ccccc1I`, the growth inhibition is 98.8% (active).

For `CC1CCCN(C(c2ccccc2)C(O)c2ccccc2)C1` (stereo unspecified), the growth inhibition is -19.4%.

For `CCN1C[C@]2(COC)[C@H](O)C[C@H](OC)[C@]34C1[C@H]([C@H](OC)[C@H]23)[C@]1(OC(C)=O)[C@H]2[C@@H](OC(=O)c3ccccc3)[C@](O)(C[C@H]24)[C@@H](OC)[C@@H]1O`, the growth inhibition was -6.85%.

For `[Cl][Tl]`, the growth inhibition was -11.3%.

With `CCCCOP(=O)(NCCOC)OCCCC`, the growth inhibition is 6.9%.

Take `CC(C)(O)C1=CC23CC(C)(C(=O)O)C4CCCCC4(C)C2CC1OO3` (stereo unspecified): the growth inhibition was 11.4%.

As for `O=[Te]=O`, the growth inhibition was 5%.

Consider `Cc1cnc2ncn(Cc3c[nH]c(=O)[nH]c3=O)c(=O)c2c1`, for which the growth inhibition was 14.2%.

With `CCOP(=O)(OCC)Oc1cc(C)c(SC)c(C)c1`, the growth inhibition is 9.25%.

Consider `CC(Cl)C(=O)OC(C)(C)Cl` (stereo unspecified), for which the growth inhibition was 11.1%.
